USP28 block: blocks human USP28 ubiquitin-rhodamine cleavage; Q96RU2; purified USP28, Ub-rhodamine cleavage fluorescence, 30 min; inhibition, % at 25 µM; 47,000 compounds, 3% hits
Target sequence (Q96RU2 whole entry, looked up): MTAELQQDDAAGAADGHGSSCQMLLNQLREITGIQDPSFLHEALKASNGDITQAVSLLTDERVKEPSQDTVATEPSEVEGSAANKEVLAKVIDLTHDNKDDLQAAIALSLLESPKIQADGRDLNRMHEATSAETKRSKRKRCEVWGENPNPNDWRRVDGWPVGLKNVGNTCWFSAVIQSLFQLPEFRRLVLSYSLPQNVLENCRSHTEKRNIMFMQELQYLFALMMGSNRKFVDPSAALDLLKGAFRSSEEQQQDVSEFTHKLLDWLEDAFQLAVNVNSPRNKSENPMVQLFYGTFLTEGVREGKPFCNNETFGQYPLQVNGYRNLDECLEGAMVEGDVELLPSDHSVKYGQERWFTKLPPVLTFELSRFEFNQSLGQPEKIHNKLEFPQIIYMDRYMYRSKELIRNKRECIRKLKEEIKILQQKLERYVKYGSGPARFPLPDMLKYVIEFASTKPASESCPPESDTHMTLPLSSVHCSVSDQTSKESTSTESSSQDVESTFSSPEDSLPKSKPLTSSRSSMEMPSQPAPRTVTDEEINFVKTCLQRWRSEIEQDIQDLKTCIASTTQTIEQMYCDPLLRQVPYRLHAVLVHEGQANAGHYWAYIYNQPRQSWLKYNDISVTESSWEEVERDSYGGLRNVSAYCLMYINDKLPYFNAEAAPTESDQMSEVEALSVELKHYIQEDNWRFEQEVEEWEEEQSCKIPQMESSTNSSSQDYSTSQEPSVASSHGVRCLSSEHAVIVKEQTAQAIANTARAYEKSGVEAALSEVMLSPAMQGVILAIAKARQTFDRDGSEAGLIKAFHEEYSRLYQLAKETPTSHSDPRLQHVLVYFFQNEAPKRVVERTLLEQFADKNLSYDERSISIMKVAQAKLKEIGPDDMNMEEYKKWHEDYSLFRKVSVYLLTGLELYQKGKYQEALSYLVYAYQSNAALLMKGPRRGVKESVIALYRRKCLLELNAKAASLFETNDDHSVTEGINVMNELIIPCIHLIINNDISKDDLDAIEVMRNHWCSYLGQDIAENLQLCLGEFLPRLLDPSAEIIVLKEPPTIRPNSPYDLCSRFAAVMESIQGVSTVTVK
USP17 block: blocks human USP17 ubiquitin-rhodamine cleavage; A8MUK1; purified USP17, Ub-rhodamine cleavage fluorescence, 3 h; inhibition, % at 50 µM; 47,000 compounds, 6.5% hits; AID 1645855
USP30 inh: human USP30 deubiquitinase inhibition; inhibition, % at 25 µM; Q70CQ3; AID 1645860; 47,000 compounds, 5.3% hits; purified USP30, Ub-rhodamine cleavage fluorescence
USP8 block: inhibitors of human USP8 deubiquitinase | P40818 | purified USP8, Ub-rhodamine cleavage fluorescence, 30 min | 47,000 compounds, 4.2% hits | inhibition, % at 20 µM
* hit, by the source's call; . = no result given. Shown are actives, neighbours in structure and some others; about 14% of the full set was active somewhere. Rule as the data show it: active = inhibition above about 30%; inactive = the rest.

SMILES	USP28 block	USP17 block	USP30 inh	USP8 block
COC(=O)c1nn(-c2ccc(Cl)cc2)c(=O)cc1Sc1ccc(C)cc1	-3	26	3	53*
C=C1NC(=O)c2c(sc(C(=O)OCC(=O)N3c4ccccc4CC3C)c2C)N1 (stereo not given)	-24	-23	-82	-6
O=[N+]([O-])c1ccc(N2CCc3nc(-c4ccccn4)ncc3C2)cc1	8	70*	77*	-263
Cc1cc(C2CN(C(=O)c3c(C(C)C)noc3C)CCO2)nc(C)n1 (stereo not given)	2	9	11	2
CNc1cc(C)nc(C2CN(C(=O)c3ccc(C)n(C)c3=O)CCO2)c1 (stereo not given)	4	8	32*	-34
CCc1nc(N2CCCC2=O)sc1C(=O)Nc1ccccc1	22	.	0	3
O=C(CN1C(=O)CC(c2ccccc2)S(=O)(=O)c2ccccc21)Nc1cccc(F)c1 (stereo not given)	-2	9	4	0
O=C(c1ccc(F)cc1)N1CCN(c2cnn3c(C4CC4)nnc3c2)CC1	-5	0	3	0
Cn1nc(C(=O)N2CCCC2)c2c1CCN(C(=O)CCC(=O)NCc1cccc(F)c1)C2	-6	.	-18	-18
O=C(COc1cccc2c1CCN(Cc1cccnc1)C2=O)Nc1ccc2c(c1)OCCO2	90*	59*	5	-88
O=C(Nc1ccccc1)c1c(O)c2cccnc2n(-c2ccc(F)cc2)c1=O	6	1	6	4
COc1ccc(-c2nc(-c3nnn(Cc4cccc(F)c4)c3C)no2)c(OC)c1	42*	-5	32*	3
COc1ccccc1CN1C(=O)c2nc3ccccc3n2CC1(C)C(=O)NC1CCCC1 (stereo not given)	10	-2	30*	-2
COc1ccc(-c2cnn(-c3ccc(NC(=O)Nc4cccc(C(F)(F)F)c4)cc3)c2)cc1	1	.	13	31*
O=C(Nc1ccc2[nH]c(=O)[nH]c2c1)c1cc2ccccc2o1	-9	43*	-89	42*
COc1ccc2occ(CC(=O)Nc3nnc(SC)s3)c2c1	3	33*	-56	0
O=C(Nc1ccc(OCC(=O)N2CCOCC2)cc1)c1ccc2c(c1)OCO2	37*	15	24	-2
O=C(Cn1cnc2sc3c(c2c1=O)CCC3)N1CCc2ccccc21	-37	16	-30	48*
CCc1nc(SCC(=O)Nc2ccc(Cl)c(Cl)c2)c2oc3ccccc3c2n1	1	25	18	-241
COc1ccc(OC)c(NC(=O)CCc2nc3ccccc3[nH]2)c1	3	8	5	4
O=C(CN1CCOCC1)Nc1nc(-c2ccc3c(c2)CCN3C(=O)c2ccccc2F)cs1	8	30*	11	15
Cn1ncc(C(=O)Nc2ccc(OC(F)(F)F)cc2)c1-n1cccc1	-2	1	-4	0
COc1cccc(OCCCSc2nc3ccccc3[nH]2)c1	41*	9	2	0
COc1ccc(NC(C)C(=O)N2CC(=O)Nc3ccccc32)cc1 (stereo not given)	3	14	13	19
Cc1c(C(=O)N(C)c2nc3c(s2)CCc2occc2-3)oc2ccccc12	40*	79*	66*	48*
SMILES	USP28 block	USP17 block	USP30 inh	USP8 block
CCNC(=O)c1cc2nc(N(C)C)n(-c3ccccc3)c2s1	22	38*	-38	75*
Cc1nn(C)c(Cl)c1CN1CCC(C(=O)Nc2cccc(-c3cccc(F)c3)c2)CC1	19	-16	-11	-11
CCCn1c(=O)[nH]c2nc(N3CCCCC3)sc2c1=O	-4	33*	-25	-1
O=C(O)c1cccc2oc(-c3cccc4oc(-c5ccccc5O)nc34)nc12	22	46*	-2	3
CCOc1cccc(C2c3c(oc4ccc(C)cc4c3=O)C(=O)N2CCN2CCOCC2)c1 (stereo not given)	9	25	21	40*
O=C(CSc1nc2ccsc2c(=O)n1Cc1ccccc1)Nc1ccccc1C(F)(F)F	.	55*	.	-1
c1ccc(Nc2nc(Nc3ccccc3)nc(N3CCCCCC3)n2)cc1	6	3	6	12
CCN1CC2(CCN(C(=O)c3ccc[nH]3)CC2)COc2ccccc2S1(=O)=O	0	1	13	-21
COc1ccc(-c2nonc2NC(=O)C(c2ccccc2)c2ccccc2)cc1OC	12	0	51*	21
CN(C)c1cnc(-n2cc(NC(=O)c3ccc(F)cc3)cn2)nc1	-23	4	-129	-24
Cc1ccc(NC(=O)N2Cc3cccn3-c3ccccc32)cc1C	9	-10	3	9
COc1cc(C(=O)Oc2ccc3ccc(=O)oc3c2)cc(OC)c1OC	18	21	45*	-32
Cc1nc(-c2cccnc2)nc2c1CC(=O)N2C1CCCC1	6	12	4	37*
Cc1ccc(C(=O)[C@H]2C(c3ccccc3OCC#N)=NO[C@]23C(=O)Nc2ccccc23)cc1	21	42*	29	9
Cc1cccc(NC(=O)Cn2c(-n3nc(C)cc3C)nc3c(c2=O)CCC3)c1	0	37*	2	-17
CCc1ccccc1NC(=O)CCc1c(C)nc2c(c1C)c(=O)n(C)c(=O)n2C	9	20	16	22
O=S(=O)(NC(c1ccccc1)c1ccccc1)c1ccc(-n2cnnn2)cc1	18	44*	49*	1
O=C(NCCc1c[nH]c2ccccc12)c1cc2sccc2n1Cc1ccccc1	0	44*	-21	11
Cc1nc2sc3c(=O)n(CCc4ccccc4)cnc3c2c2c1COC(C)(C)C2	8	-34	8	24
Cn1c(CNC(=O)c2ccco2)nnc1SCC(=O)Nc1cccc(Cl)c1	-11	-14	0	0
COc1ccc(S(=O)(=O)N2CCCCC2)cc1NC(=O)c1ccc(N2CCCC2=O)cc1	5	50*	27	11
O=C(NCc1ccccc1)c1nc2c(s1)CCN(C(=O)c1cccnc1)CC2	1	-32	0	-305
O=C(CSc1ccc(-c2cccc([N+](=O)[O-])c2)nn1)Nc1cccc(F)c1	40*	79*	45*	70*
Cc1ccc(C)c(C(=O)N2CC(C(=O)NC3CCCC3)C3(CCOCC3)C2)c1 (stereo not given)	14	9	9	12
Cc1ccc(NC(=O)CSc2nnc(-c3ccncc3)o2)cc1	14	1	24	-2
Cc1ccc(S(=O)(=O)c2cn(CC(=O)Nc3ccccc3)c3nc(C)ccc3c2=O)cc1	-12	-16	-89	11
CN1CC(=O)N2[C@H](Cc3c([nH]c4ccccc34)C2(C)C)C1=O	0	16	5	-13

Screening results as filed in PubChem.
